In PubChem BioAssay (NCATS):
Inconclusive results are not listed. Calls of active or inactive are those of the source. Unless noted, calls come from the whole dose curve; as a rule, active = well fitted curve in the direction sought with a large enough effect; inconclusive = small, poorly fitted or top-dose-only effect, or another doubt; inactive = no such curve, though single readings can be large; an effect the other way counts as inactive or inconclusive.

Tests used:
[1] = qHTS for differential inhibitors of proliferation of Plasmodium falciparum line 7G8 (AID 1815);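 note: parasite growth measured after three days of incubation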; note: potency is the fitted concentration of half-maximal effect
[2] = qHTS for differential inhibitors of proliferation of Plasmodium falciparum line GB4 (AID 1816); conditions: Potency: Plasmodium falciparum GB4 proliferation inhibition;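 note: parasite growth measured after 72 h incubation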; note: potency is the fitted concentration of half-maximal effect
[3] = qHTS for differential inhibitors of proliferation of Plasmodium falciparum line 3D7 (AID 1876); note: potency is the fitted concentration of half-maximal effect
[4] = qHTS for differential inhibitors of proliferation of Plasmodium falciparum line D10 (AID 1877);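 note: parasites grown with compound for 72 h before DNA staining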; note: potency is the fitted concentration of half-maximal effect
[5] = qHTS for differential inhibitors of proliferation of Plasmodium falciparum line Dd2 (AID 1882); conditions: Potency: Plasmodium falciparum Dd2 proliferation inhibition; note: nearly all actives have a fitted effect of over 65% in size; note: potency is the fitted concentration of half-maximal effect
Summary of the method: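 RBC culture, 0.3% parasitemia / 2.5% Hct final; cpd added by pin tool in DMSO; 72 h, 37 C, 5% CO2; lysis buffer + SYBR Green I, o/n RT dark; FI 485/535; norm. to artemisinin 0.29 uM and DMSO.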

[6] = qHTS for differential inhibitors of proliferation of Plasmodium falciparum line W2 (AID 1883); conditions: Potency: Plasmodium falciparum W2 proliferation inhibition;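 note: parasites grown with compound for 72 h before lysis and staining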; note: potency is the fitted concentration of half-maximal effect
[7] = qHTS for differential inhibitors of proliferation of Plasmodium falciparum line HB3 (AID 1886); conditions: Potency: Plasmodium falciparum HB3 proliferation inhibition;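 note: parasites grown with compound for 72 h before SYBR Green readout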; note: potency is the fitted concentration of half-maximal effect
[8] = target: ATP-dependent DNA helicase Q1 (Homo sapiens) (UniProt P46063); experiment: qHTS Validation Assay for Inhibitors of RecQ-Like Dna Helicase 1 (RECQ1) (AID 2353)
Summary of the method: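 RECQ1T1 50 nM; forked duplex (20 bp + 30-nt ss tails) 200 nM, ATP 2 mM final; pH 8.0, 2 mM MgCl2, 2.5 ug/ml poly(dI-dC); 15 min compound preincubation; discontinuous kinetic read over 2 h at RT.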

[9] = target: RecQ-like DNA helicase BLM (Homo sapiens) (UniProt P54132); experiment: qHTS Validation Assay for Inhibitors of Bloom's syndrome helicase (BLM) (AID 2364)
Summary of the method: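 BLM 50 nM in 25 mM Tris-HCl pH 8.0, 5 mM NaCl, 2 mM MgCl2, 1 mM DTT, 0.01% Tween-20, 2.5 ug/ml poly(dI-dC); 15 min cpd preinc, RT. Start: 200 nM forked DNA + 2 mM ATP (final). TAMRA read, 2 reads 2 h apart.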

[10] = High Content Imaging Cell-Based qHTS for Inhibitors of the mTORC1 Signaling Pathway in MEF Cells (AID 2667); note: potency is the fitted concentration of half-maximal effect
Summary of the method: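 Fixed-cell imaging of phospho-S6 (Ser235/236, Alexa-488) after 24 hrs of compound treatment at 37 degree Celsius. Signal was normalized to Hoechst, and thresholds from the highest and lowest wells split cells into % active versus % non-active.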

[11] = target: Ubiquitin carboxyl-terminal hydrolase 2 (Homo sapiens) (UniProt O75604); experiment: qHTS Validation Assay for Inhibitors of Ubiquitin-specific Protease USP2a Using CHOP2 as the Reporter (AID 463106)
Summary of the method: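 Inhibition is expressed relative to NEM as the full-inhibition control, with concentration-response curves classed by fit quality, magnitude and activity. Enzyme (USP2 core, 10nM) meets 25nM Ub-CHOP2 after compound preincubation; readings are taken at 60min.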

[12] = target: DNA polymerase III PolC-type (Bacillus subtilis (strain 168)) (UniProt P13267); experiment: qHTS Validation Assay for the Inhibitors of DNA Replication in Gram-Positive Bacteria (AID 485295);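 note: reconstituted holoenzyme with PolC plus beta clamp SSB and primase; PicoGreen fluorescence of double-stranded DNA made on primed circular M13 template; series mostly up to about 57 µM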
Summary of the method: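 Inhibition of DNA synthesis by the reconstituted PolC holoenzyme, monitored through PicoGreen staining of dsDNA formed from ssM13Gori, dNTPs and NTPs, with compound preincubation and room-temperature reaction.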

[13] = target: Tumor susceptibility gene 101 protein (Homo sapiens) (UniProt Q99816); experiment: qHTS Validation Assay for Iinhibitors of HIV-1 Budding by Blocking the Interaction of PTAP/TSG101 (AID 485342; calls by dose curve)
Summary of the method: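 Compound wells held the Tsg101 binding domain (10 uM) and a FITC-conjugated PTAP peptide (50 nM) in buffer at pH 7.5 containing 0.15 M NaCl and 0.01% Tween 20; polarization was recorded after 20 min, r.t.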

[14] = target: Ferritin light chain (Equus caballus) (UniProt P02791); experiment: qHTS Validation Assay for Identification of Novel General Anesthetics (AID 2323); note: series mostly up to about 77 µM
Summary of the method: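 Normalized fluorescence response, scaled between free 1-AMA and 1-AMA/apoferritin complex, fitted to a four-parameter Hill equation for concentration-effect values. Binding mix: 10 uM horse-spleen apoferritin, 50% saturated 1-AMA in PBS; read 380/535 nm after 10 min.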

[15] = Cytometric Cell-Based qHTS for Inhibitors of the mTORC1 Signaling Pathway in MEF (Tsc2-/-, p53-/-) Cells (AID 2660); note: potency is the fitted concentration of half-maximal effect
Summary of the method: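 Tsc2-/-, p53-/- MEFs (empty vector) exposed to compound 24 h at 37 C, fixed, stained with Alexa-488 anti-phospho-rpS6 Ser235/236 and propidium iodide. Acumen laser scanning; phospho-S6/PI ratio thresholded against 7.5 nM rapamycin, reported as % positive cells.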

[16] = High Content Imaging Cell-Based qHTS for Inhibitors of the mTORC1 Signaling Pathway in MEF (Tsc2-/-, p53-/-) Cells (AID 2666);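 note: percent of cells scored positive for phospho-rpS6 Ser235/236 immunostaining by imaging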; note: potency is the fitted concentration of half-maximal effect
Summary of the method: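 Inhibition of rpS6 phosphorylation is measured by immunofluorescence imaging in empty-vector Tsc2-/-, p53-/- mouse embryonic fibroblasts after 24 hrs compound exposure at 37 degree Celsius. Results are reported as % positive cells per well.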

[17] = Cytometry Cell-Based qHTS for Inhibitors of the mTORC1 Signaling Pathway in MEF cells (AID 2668); note: potency is the fitted concentration of half-maximal effect
Summary of the method: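 In MEFs grown in DMEM + 10% FBS, a 24 hrs compound exposure preceded imaging of phospho-rpS6 Ser235/236 by laser-scanning cytometry.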

[18] = Validation screen for small molecules that induce DNA re-replication in MCF 10A normal breast cells (AID 463097); note: nearly all actives have a fitted effect of over 60% in size
Summary of the method: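 Following 48 hr compound incubation (37 C, 5% CO2), MCF 10A cells receive Hoechst for 40 min at 37 C. Nuclei are then scanned (excitation 405 nm, emission 500-530 nm) for total fluorescence intensity.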

[19] = qHTS Assay for Modulators of Human Peripheral Myelin Protein 22 (PMP22) Expression/Activity (AID 1967; active = well fitted curve in the direction sought with a large enough effect in the signal ratio; the % refers to the signal ratio)
Summary of the method: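 Engineered MSC80 cells, Pmp22-promoter green and EF-alpha red luciferase reporters; 24h compound treatment at 37 °C. Concentration-response fits on green, red and ratio signals, each overlap-corrected, with %Activity normalized to untreated wells.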

[20] = qHTS Assay for Identification of Small Molecule Inducers of Hypoxia Response (AID 2120; active = well fitted curve in the direction sought with a large enough effect in the signal ratio, with a control signal flat, not every such curve was filed as active; the % refers to the signal ratio)
Summary of the method: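 Read-out: CCF4 FRET emission ratio 460nm/530nm (excitation 405nm), converted to %Activity, with AC50 fitted across a compound titration. ME-180 cells carried an HRE-driven beta-lactamase reporter; compound exposure 17 h, 37 degrees C.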

Measured: Potency

Sequence of ATP-dependent DNA helicase Q1 (Homo sapiens) (P46063 whole entry, looked up): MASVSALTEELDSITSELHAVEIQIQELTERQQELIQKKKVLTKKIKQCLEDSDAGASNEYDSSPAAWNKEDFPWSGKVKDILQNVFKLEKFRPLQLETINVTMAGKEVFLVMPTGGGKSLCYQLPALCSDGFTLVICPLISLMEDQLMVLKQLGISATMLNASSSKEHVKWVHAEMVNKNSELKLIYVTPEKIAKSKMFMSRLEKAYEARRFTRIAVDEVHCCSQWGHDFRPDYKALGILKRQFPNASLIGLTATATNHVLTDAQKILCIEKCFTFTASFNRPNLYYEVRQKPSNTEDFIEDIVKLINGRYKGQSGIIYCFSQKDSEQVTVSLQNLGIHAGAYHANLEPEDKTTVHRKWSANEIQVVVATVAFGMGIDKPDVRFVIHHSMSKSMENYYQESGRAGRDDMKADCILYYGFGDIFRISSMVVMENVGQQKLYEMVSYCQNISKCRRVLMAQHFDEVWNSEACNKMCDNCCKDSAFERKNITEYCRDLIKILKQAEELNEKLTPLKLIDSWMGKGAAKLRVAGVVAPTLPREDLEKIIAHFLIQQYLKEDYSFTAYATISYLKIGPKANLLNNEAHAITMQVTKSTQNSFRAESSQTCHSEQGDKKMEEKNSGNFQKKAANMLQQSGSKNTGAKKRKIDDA
Sequence of Ferritin light chain (Equus caballus) (P02791 2-175 limits assumed): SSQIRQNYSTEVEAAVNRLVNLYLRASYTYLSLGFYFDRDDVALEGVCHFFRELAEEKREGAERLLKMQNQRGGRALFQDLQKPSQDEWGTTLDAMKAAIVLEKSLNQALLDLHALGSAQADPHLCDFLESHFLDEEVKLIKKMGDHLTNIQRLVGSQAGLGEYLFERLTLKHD
Sequence of Tumor susceptibility gene 101 protein (Homo sapiens) (Q99816 whole entry, looked up, the tested form may be a part): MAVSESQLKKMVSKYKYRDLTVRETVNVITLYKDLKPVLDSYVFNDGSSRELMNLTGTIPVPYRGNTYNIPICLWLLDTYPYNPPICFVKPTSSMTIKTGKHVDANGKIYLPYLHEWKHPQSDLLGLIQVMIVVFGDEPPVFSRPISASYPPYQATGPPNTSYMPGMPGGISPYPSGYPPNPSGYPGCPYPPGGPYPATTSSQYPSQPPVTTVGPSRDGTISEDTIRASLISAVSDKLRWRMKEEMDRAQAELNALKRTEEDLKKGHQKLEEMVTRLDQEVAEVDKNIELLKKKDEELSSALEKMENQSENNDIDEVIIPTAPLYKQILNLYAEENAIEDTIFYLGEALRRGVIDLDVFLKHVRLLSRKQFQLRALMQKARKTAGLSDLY
Sequence of Ubiquitin carboxyl-terminal hydrolase 2 (Homo sapiens) (O75604 whole entry, looked up): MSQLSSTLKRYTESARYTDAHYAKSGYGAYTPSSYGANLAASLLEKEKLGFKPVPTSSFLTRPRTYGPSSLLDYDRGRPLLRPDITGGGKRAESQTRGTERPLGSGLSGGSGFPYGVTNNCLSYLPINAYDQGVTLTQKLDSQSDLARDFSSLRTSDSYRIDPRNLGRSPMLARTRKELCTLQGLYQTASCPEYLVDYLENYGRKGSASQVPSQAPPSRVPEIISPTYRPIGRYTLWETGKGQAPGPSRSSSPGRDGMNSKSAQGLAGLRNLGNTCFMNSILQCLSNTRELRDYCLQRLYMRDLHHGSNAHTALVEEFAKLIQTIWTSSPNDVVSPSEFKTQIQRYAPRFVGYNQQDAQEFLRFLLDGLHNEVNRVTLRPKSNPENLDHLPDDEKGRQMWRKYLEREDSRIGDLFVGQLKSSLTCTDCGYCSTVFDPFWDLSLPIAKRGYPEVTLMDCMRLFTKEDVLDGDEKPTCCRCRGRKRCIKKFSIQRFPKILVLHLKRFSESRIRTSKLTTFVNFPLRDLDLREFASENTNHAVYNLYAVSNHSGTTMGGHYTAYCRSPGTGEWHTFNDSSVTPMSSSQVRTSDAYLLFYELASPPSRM
Sequence of DNA polymerase III PolC-type (Bacillus subtilis (strain 168)) (P13267 whole entry, looked up): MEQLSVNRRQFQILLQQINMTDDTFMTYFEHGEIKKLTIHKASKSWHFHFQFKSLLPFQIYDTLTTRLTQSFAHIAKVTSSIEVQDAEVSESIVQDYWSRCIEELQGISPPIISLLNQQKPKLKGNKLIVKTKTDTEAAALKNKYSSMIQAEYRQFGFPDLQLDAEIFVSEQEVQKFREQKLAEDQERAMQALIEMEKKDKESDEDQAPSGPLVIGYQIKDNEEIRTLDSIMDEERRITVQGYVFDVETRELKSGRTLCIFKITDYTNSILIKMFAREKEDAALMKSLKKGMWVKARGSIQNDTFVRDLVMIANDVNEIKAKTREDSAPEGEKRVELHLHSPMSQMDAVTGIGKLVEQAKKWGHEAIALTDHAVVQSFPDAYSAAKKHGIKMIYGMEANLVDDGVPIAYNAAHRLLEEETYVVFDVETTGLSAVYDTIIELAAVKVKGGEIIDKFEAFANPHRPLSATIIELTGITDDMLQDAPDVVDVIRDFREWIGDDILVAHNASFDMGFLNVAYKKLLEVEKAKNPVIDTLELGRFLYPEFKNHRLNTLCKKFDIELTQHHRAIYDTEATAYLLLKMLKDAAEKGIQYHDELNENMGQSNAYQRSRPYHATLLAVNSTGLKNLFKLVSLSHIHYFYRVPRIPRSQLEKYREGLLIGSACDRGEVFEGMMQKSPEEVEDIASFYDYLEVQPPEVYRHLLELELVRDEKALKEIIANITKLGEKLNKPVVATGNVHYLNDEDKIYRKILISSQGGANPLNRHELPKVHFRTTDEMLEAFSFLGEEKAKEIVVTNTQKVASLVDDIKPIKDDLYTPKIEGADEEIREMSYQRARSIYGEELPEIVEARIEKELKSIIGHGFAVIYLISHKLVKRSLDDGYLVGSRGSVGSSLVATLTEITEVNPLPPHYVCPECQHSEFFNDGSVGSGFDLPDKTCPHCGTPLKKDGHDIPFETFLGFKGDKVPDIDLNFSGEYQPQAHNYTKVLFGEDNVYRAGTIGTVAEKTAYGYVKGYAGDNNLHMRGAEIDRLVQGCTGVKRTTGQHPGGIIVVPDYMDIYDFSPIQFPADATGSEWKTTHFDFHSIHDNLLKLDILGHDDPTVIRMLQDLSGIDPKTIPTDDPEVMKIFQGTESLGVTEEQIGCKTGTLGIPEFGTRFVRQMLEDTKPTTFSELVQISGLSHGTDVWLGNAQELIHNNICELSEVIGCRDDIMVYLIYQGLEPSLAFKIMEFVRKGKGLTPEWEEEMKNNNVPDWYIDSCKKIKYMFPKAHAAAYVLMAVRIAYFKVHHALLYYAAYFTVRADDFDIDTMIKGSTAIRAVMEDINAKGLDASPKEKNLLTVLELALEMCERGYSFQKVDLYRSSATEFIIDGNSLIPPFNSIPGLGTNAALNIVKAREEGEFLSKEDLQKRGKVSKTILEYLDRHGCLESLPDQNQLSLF
Sequence of RecQ-like DNA helicase BLM (Homo sapiens) (P54132 whole entry, looked up): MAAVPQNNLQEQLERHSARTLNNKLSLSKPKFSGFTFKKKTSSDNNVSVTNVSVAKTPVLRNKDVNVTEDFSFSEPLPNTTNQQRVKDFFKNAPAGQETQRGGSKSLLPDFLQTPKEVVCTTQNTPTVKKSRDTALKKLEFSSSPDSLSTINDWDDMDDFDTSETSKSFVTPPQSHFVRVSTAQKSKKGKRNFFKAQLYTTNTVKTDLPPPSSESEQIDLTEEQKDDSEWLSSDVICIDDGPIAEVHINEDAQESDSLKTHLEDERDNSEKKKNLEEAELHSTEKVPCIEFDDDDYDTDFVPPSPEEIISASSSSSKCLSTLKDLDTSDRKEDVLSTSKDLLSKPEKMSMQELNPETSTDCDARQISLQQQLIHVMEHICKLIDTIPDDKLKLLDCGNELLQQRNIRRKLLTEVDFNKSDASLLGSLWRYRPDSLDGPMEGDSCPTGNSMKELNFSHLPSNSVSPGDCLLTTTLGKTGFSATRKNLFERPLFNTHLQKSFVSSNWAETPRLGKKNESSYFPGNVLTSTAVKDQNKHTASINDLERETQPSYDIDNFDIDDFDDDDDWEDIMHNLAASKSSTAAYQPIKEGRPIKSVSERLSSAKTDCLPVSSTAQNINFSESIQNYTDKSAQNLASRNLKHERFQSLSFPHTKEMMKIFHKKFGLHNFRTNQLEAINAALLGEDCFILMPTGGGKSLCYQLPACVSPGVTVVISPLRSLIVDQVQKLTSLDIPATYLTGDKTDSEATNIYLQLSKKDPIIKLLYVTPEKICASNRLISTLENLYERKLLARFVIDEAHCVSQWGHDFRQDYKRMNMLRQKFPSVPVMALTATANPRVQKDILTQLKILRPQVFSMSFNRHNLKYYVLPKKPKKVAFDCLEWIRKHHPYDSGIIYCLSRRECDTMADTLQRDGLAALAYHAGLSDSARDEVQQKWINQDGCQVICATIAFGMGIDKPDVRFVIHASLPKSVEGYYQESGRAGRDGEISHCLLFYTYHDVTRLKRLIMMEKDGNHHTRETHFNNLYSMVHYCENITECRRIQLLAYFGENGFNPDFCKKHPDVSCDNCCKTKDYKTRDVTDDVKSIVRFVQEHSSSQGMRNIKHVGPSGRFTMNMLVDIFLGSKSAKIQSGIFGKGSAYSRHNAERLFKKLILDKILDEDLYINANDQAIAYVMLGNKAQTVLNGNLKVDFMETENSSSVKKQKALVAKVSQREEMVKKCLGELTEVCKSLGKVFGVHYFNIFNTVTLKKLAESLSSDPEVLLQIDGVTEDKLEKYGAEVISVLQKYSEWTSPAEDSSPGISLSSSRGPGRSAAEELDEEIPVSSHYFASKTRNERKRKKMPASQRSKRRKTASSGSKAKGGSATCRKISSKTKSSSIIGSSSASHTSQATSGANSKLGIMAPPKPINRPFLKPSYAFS

CSc1ccc2c(c1)C(N1CCN(C)CC1)Cc1ccccc1S2 (centres undefined)
active: [1] 6.31 µM | [2] 11.2 µM | [3] 8.91 µM | [4] 12.6 µM | [5] 8.91 µM | [6] 4.47 µM | [7] 10 µM
inactive: [8] | [9] | [10] | [11] | [12] | [13]

CCN(CC)CCOC(=O)C1(C2CCCCC2)CCCCC1
active: [1] 8.91 µM | [2] 14.1 µM | [4] 15.8 µM | [5] 5.01 µM | [6] 5.62 µM | [7] 12.6 µM
not listed: [3] | [19] | [20]
inactive: all other assays above

CC(C(O)c1ccc(O)cc1)N1CCC(Cc2ccccc2)CC1 (centres undefined)
active: [1] 7.08 µM | [2] 3.98 µM | [3] 4.47 µM | [5] 10 µM | [6] 2.82 µM | [7] 5.01 µM | [17] 11.7 µM
not listed: [4] | [10] | [18] | [19] | [20]
inactive: all other assays above

CCN(CC)CCCC(C)Nc1c2ccc(Cl)cc2nc2ccc(OC)cc12 (centres undefined)
inactive: [9] | [12] | [13]
active: [1] 0.178 µM | [2] 0.0891 µM | [3] 0.1 µM | [4] 0.0891 µM | [5] 0.126 µM | [6] 0.0891 µM | [7] 0.0891 µM | [15] 16.5 µM | [16] 18.5 µM | [10] 14.7 µM

NC(N)=NCCC[C@H](N)C(=O)O
not listed: [19] | [20]
inactive: all other assays above

N=c1c[n+](N2CCOCC2)[n-]o1
not listed: [3] | [6] | [20]
inactive: all other assays above

CSc1ccc2c(c1)N(CCC1CCCCN1C)c1ccccc1S2 (centres undefined)
active: [1] 4.47 µM | [2] 3.98 µM | [3] 8.91 µM | [4] 12.6 µM | [5] 12.6 µM | [6] 5.01 µM | [7] 8.91 µM
inactive: [14] | [8] | [9] | [10] | [11] | [12] | [13]

C[C@H]1O[C@@H](n2cc(F)c(=O)[nH]c2=O)[C@H](O)[C@@H]1O
inactive: [1] | [2] | [3] | [4] | [5] | [6] | [7] | [14] | [8] | [9] | [18]

CC(C)(C)[C@]1(O)CCN2C[C@H]3c4ccccc4CCc4cccc(c43)[C@@H]2C1
active: [17] 5.85 µM
inactive: [15] | [16] | [10] | [11] | [12] | [13]

NC(=O)c1ncn([C@@H]2O[C@H](CO)[C@@H](O)[C@H]2O)n1
not listed: [1] | [2] | [3] | [6] | [19] | [20]
inactive: all other assays above

CC1=C(CC(=O)O)c2cc(F)ccc2/C1=C\c1ccc(S(C)(=O)=O)cc1
not listed: [1] | [6] | [7] | [19] | [20]
inactive: all other assays above

Nc1ncnc2c1ncn2[C@@H]1O[C@H](CO)[C@@H](O)[C@H]1O
inactive: [15] | [16] | [10] | [17] | [11] | [12] | [13]

CNCC(O)c1ccc(O)c(O)c1 (centres undefined)
active: [6] 14.1 µM
not listed: [1] | [2] | [3] | [4] | [7] | [9] | [19] | [20]
inactive: all other assays above

CCCCCCCCCCCCOS(=O)(=O)O
inactive: [20]

CN(C)CCCN1c2ccccc2CCc2ccccc21
inactive: [14] | [8] | [9] | [15] | [16] | [18] | [12] | [13]

CCCn1cnc2c1c(=O)n(CCCCC(C)=O)c(=O)n2C
active: [6] 12.6 µM
not listed: [1] | [2] | [3] | [4] | [7] | [9] | [19] | [20]
inactive: all other assays above

Cc1cc(CC(=O)O)n(C)c1C(=O)c1ccc(Cl)cc1
inactive: [20]

CC[C@H]1CN2CCc3cc(OC)c(OC)cc3[C@@H]2C[C@@H]1C[C@H]1NCCc2cc(OC)c(OC)cc21
inactive: [8] | [16] | [10] | [11] | [12] | [13]

NCCNCCNCCNCCN
inactive: [20]

O=C1N=C(O)CN1/N=C/c1ccc(-c2ccc([N+](=O)[O-])cc2)o1
inactive: [5] | [8] | [15] | [16] | [10] | [17] | [18] | [11] | [12] | [13]
active: [3] 11.2 µM | [6] 7.08 µM

CC12CCC(CC1)C(C)(C)O2
inactive: [20]

COc1ccc(Cl)cc1C(=O)NCCc1ccc(S(=O)(=O)NC(=O)NC2CCCCC2)cc1
not listed: [1] | [6] | [9] | [19] | [20]
inactive: all other assays above

[Cl][In]([Cl])[Cl]
inactive: [20]

CC(C)C(=O)c1c(C(C)C)nn2ccccc12
not listed: [1] | [3] | [6] | [7] | [9] | [19] | [20]
inactive: all other assays above

Oc1cccc(O)c1
inactive: [20]

CNC(=O)Oc1ccc2c(c1)[C@]1(C)CCN(C)[C@@H]1N2C
inactive: [14] | [8] | [15] | [16] | [10] | [17] | [18] | [11] | [12] | [13]

COc1ccccc1O
inactive: [20]

CC1(C)[C@@H]2CC[C@@]1(C)C(=O)C2
inactive: [20]

CCCCCCCCCCCCCCCC(=O)NCCO
active: [3] 12.6 µM | [6] 3.16 µM
not listed: [1] | [2] | [7] | [20]
inactive: all other assays above

CNCCC(Oc1ccc(C(F)(F)F)cc1)c1ccccc1 (centres undefined)
inactive: [8] | [16] | [11] | [12] | [13]

CN(C)CCOC(C)(c1ccccc1)c1ccccn1 (centres undefined)
active: [2] 6.31 µM | [5] 10 µM | [6] 3.55 µM
not listed: [1] | [3] | [4] | [9] | [19] | [20]
inactive: all other assays above

NCCNCCNCCN
inactive: [20]

COCCOC(=O)C1=C(C)NC(C)=C(C(=O)OC/C=C/c2ccccc2)C1c1cccc([N+](=O)[O-])c1 (centres undefined)
inactive: [15] | [16] | [10] | [17] | [11] | [12] | [13]

O=C1c2c(O)cccc2Cc2cccc(O)c21
inactive: [20]

O=C1O[C@H]([C@@H](O)CO)C(O)=C1O
inactive: [20]

COC(=O)C1=C(C)NC(C)=C(C(=O)OC)C1c1ccccc1[N+](=O)[O-]
inactive: [5] | [14] | [8] | [16] | [10] | [17] | [11] | [12] | [13]

C[C@]12C[C@H](O)[C@H]3[C@@H](CCC4=CC(=O)CC[C@@]43C)[C@@H]1CC[C@@H]2C(=O)CO
inactive: [20] | [15] | [16] | [10] | [11] | [12] | [13]

CN(C)CCC=C1c2ccccc2CCc2ccccc21
inactive: [14] | [8] | [9] | [15] | [16] | [18] | [11] | [12] | [13]

CCN(CC)C(C)CN1c2ccccc2Sc2ccccc21 (centres undefined)
inactive: [15] | [16] | [10] | [17] | [11] | [12] | [13]
